The list is not random: actives were taken first. Their share in the collection is about 12%.
SARS PLpro yeast: qHTS of Yeast-based Assay for SARS-CoV PLP | 330,000 tested, 0.19% active | S. cerevisiae expressing SARS-CoV PLpro, growth rescue | Potency, µM (series often up to 32.9 µM), for inactives: at the highest dose activity, positive = growth rescue, actives largely listed as activators; calls by dose curve; further: 0% is about no effect; nearly all actives have a fitted effect of over 55% in size
Pf growth 96h: Primary qHTS for delayed death inhibitors of the malarial parasite plastid, 96 hour incubation. 320,000 tested, 6.9% active. Potency, µM (doses to about 28.7 µM), for the others: at the top dose activity change, negative = inhibition, hits mostly inhibitors. P. falciparum luciferase reporter growth, 96 h; further: on the % scale 0 is the no-effect control and ±100 the full control effect
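96 h incubation, 37 C, 5% CO2, of luciferase-reporter P. falciparum-infected RBCs (2% hematocrit, 0.05% parasitemia final) with test compounds; endpoint luminescence.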
Sm TGR inh: qHTS Assay for the Inhibitors of Schistosoma Mansoni Peroxiredoxins; Schistosoma mansoni thioredoxin glutathione reductase (TGR), Q962Y6; purified TGR, DTNB reduction, TNB absorbance 405 nm; Potency, µM (doses to about 114 µM), without a hit: at the top dose activity change, negative = inhibition, hits mostly inhibitors; 360,000 tested, 3% active; AID 485364, 2010; further: on the % scale 0 is the no-effect control and ±100 the full control effect; nearly all actives have a fitted effect of over 60% in size
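Kinetic colorimetric format: TGR-catalysed, NADPH-driven DTNB reduction monitored via TNB absorbance. Enzyme dispensed at 20 nM; compound exposure 15 min at room temperature before reaction start.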
Pf growth 48h: Primary qHTS for delayed death inhibitors of the malarial parasite plastid, 48 hour incubation | Potency, µM (titrated, usually from 28.7 µM), for the others: at the top dose activity change, negative = inhibition, most hits filed as inhibitors | AID 504832, 2011 | P. falciparum luciferase growth in erythrocytes, 48 h | 310,000 tested, 5.9% active; further: on the % scale 0 is the no-effect control and ±100 the full control effect
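Luciferase-expressing parasites in RBCs, 2% Hct / 0.1% parasitemia final; RPMI 1640 + 0.5% Albumax; 37 C, 5% CO2, one generation; luminescence read-out, lower signal = inhibition.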
* = called active by the depositor; ? = inconclusive; . = no result shown; [ ] = another dose, or the depositor's remark. Unless noted, the call rests on the fitted dose curve; in most records, active means well fitted curve in the direction sought with a large enough effect; inconclusive means small, poorly fitted or top-dose-only effect, or another doubt; inactive means no such curve, though single readings can be large; an effect the other way counts as inactive or inconclusive. Potency means the concentration at half of the fitted maximal effect.

SMILES | SARS PLpro yeast | Pf growth 96h | Sm TGR inh | Pf growth 48h
O=[N+]([O-])c1cccc(-c2cc3cccc[n+]3cc2-c2cccc([N+](=O)[O-])c2)c1 | -4.2% | 0.165µM* | 0.1% | 0.522µM*
CCN1C(=NCc2cc(OC)c(OC)c(OC)c2)N[C@@H](c2cccc(C(F)(F)F)c2)C(C(=O)OC)=C1C | 2.9% | 2.62µM* | 2.1% | ?
Cc1ccc(C(=O)N2CCN3C(=O)c4ccccc4C23c2ccccc2)cc1 (stereo not drawn) | 1.4% | ? | -9.5% | ?
COc1ccccc1-c1nn2c(-c3ccco3)nnc2s1 | -8.6% | ? | ? | .
Cc1cc(Nc2cccc(C(F)(F)F)c2)nc2ccc(NC(=O)Cc3ccc(Cl)cc3)cc12 | . | . | -2.0% | .
Cc1ccc2c(c1)c1c(n2CC(O)CN2CCCCCC2)CCCC1 (stereo not drawn) | -0.9% | 20.5% | -13.2% | 8.28µM*
CCOC(=O)c1cc(-c2ccco2)nc2c1c(C)nn2CCC#N | -3.2% | ? | 3.98µM* | 8.28µM*
COc1ccc(/C=C/C(=O)c2ccc(OC)cc2OC)cc1 | -4.6% | 1.69µM* | -12.8% | 3.01µM*
COC(=O)C1CCN(C(c2ccccc2)c2sc3nc(-c4ccco4)nn3c2O)CC1 (stereo not drawn) | . | . | 11.1% | .
Cc1nn(-c2ccccc2)c2c1N(CC(=O)N1CCN(c3cccc(Cl)c3)CC1)C(=O)CS2 | . | . | 0.5% | .
CN1C(=O)[C@@H](NC(=O)c2cc3ccccc3[nH]2)N=C(c2ccccc2)c2ccccc21 | . | 15.1µM* | . | 15.1µM*
Nc1c(C(=O)NCc2ccco2)c2nc3ccccc3nc2n1CCc1ccccc1 | -16.1% | -100.2% | 20µM* | ?
COC(=O)c1ccccc1NC(=O)Nc1cc(C(C)(C)C)on1 | 0.6% | -12.4% | -7.3% | 25.1%
Cc1cccc(NC(=O)c2cn(-c3ccccc3)nc2-c2ccccc2)c1 | 15.5% | 13.1µM* | 0.9% | -8.4%
O=C(Nc1nc2ccccc2n1Cc1ccccc1)c1ccc(COc2ccccc2[N+](=O)[O-])o1 | 5.1% | ? | 6.9% | 1.85µM*
CCn1ccc(=N)cc1 | -1.6% | 11.7µM* | 9.8% | ?
Cc1ccc(-c2nn(-c3ccc(F)cc3)cc2C(=O)NCCCN2CCCC2=O)cc1 | -1.7% | ? | 2.7% | ?
O=C(CSc1nc2ccccc2n1-c1ccccc1)Nc1ncc(Cl)cc1Cl | -10.7% | 10.4µM* | -0.4% | ?
O=C(c1cccs1)N1N=C(c2ccccc2)CC1c1ccccc1 (stereo not drawn) | -8.9% | 2.62µM* | 7.9% | ?
COc1ccc(N2CCN(C(=O)CCCCCn3c(=S)[nH]c4cc5c(cc4c3=O)OCO5)CC2)cc1 | 0.1% | ? | 5.1% | ?
CC(NC(=O)c1ccc(OC2CCN(Cc3ccccn3)CC2)cc1)c1ccccc1 (stereo not drawn) | 0.3% | 11.7µM* | ? | ?
COc1cccc(C2OC(=O)c3ccccc3N2C(C)=O)c1OC(C)=O (stereo not drawn) | 5.5% | 11.7µM* | 8.5% | -7.4%
CCOC(=O)c1c(C)n(Cc2ccccc2)c2ccc(OCC(O)CN3C(=O)CNC3=O)cc12 (stereo not drawn) | -0.6% | . | 2.7% | ?
COc1ccc(/C=N/NC(=O)c2ccco2)cc1Cn1nc(C)c([N+](=O)[O-])c1C | 0.7% | -0.4% | 2.6% | ?
O=C1C=C(N(CCO)Cc2ccccc2)c2ccccc2C1=O | -12.8% | -0.1% | ? | 3.7µM*
SMILES | SARS PLpro yeast | Pf growth 96h | Sm TGR inh | Pf growth 48h
CC1(c2ccc(OC(F)F)cc2)NC(=O)N(CC(=O)N2c3ccccc3NC(=O)C2(C)C)C1=O (stereo not drawn) | 6.8% | -45.8% | -3.2% | ?
Cc1ccc(C(C)C)c(OCC(O)CN2CCOCC2)c1 (stereo not drawn) | -2.2% | . | 0.0% | 18.6%
CC1=C(C(=O)OC(C)C)C(c2cccs2)NC(=O)N1 (stereo not drawn) | -4.4% | 16.7% | 2.3% | -7.9%
N=c1c2c(-c3ccccc3)c(-c3ccccc3)n(Cc3ccccc3)c2ncn1CCCn1ccnc1 | 3.6% | 1.31µM* | -6.0% | 0.928µM*
COc1cccc(/C=C2\SC(=S)N(CCCC(=O)N3CCCC3)C2=O)c1 | 0.0% | 4.15µM* | 2.9% | 13.1µM*
C#CCN(C(=O)CC1C(=O)NCCN1C/C=C/c1ccccc1)C1CCCCC1 (stereo not drawn) | 0.3% | 4.65µM* | -15.5% | -2.7%
CCOc1ccccc1NC(=O)C(=O)Nc1ccc2nc3n(c(=O)c2c1)CCCCC3 | . | . | 0.3% | .
CCSc1nnc(NC(=O)c2nc(S(=O)(=O)Cc3ccc(F)cc3)ncc2Cl)s1 | 1.4% | -24.7% | 35.5µM* | 17.7%
CCOC(=O)c1noc2ncnc(N3CCC(C)CC3)c12 | . | . | 9.0% | .
CSCCC(N=C1NS(=O)(=O)c2ccccc21)C(=O)N1CCCC(C(N)=O)C1 (stereo not drawn) | 8.5% | 17.8% | -1.6% | 7.8%
O=C(CN1c2ccccc2S(=O)(=O)c2ccccc21)Nc1ccccc1Cl | . | . | 1.8% | .
CCOc1cc(C(=O)N2CCC3(CC2)NCCc2[nH]cnc23)cc(OCC)c1OCC | 1.7% | 12.1% | -31.7% | -2.8%
CC#CCN(Cc1ccco1)C(=O)c1ccc(OC2CCN(Cc3ccccn3)CC2)cc1 | -0.3% | 35.5% | 79.4µM* | ?
CCOC(=O)N1CCc2c(sc(NCc3cccc(F)c3)c2C(=O)Nc2ccc(OCC)cc2)C1 | . | . | -9.8% | .
O=C(N/N=C/c1c(O)ccc2ccccc12)c1[nH]ncc1Br | ? | 11.7µM* | -8.1% | 11.7µM*
Cc1ccc(C)c(Nc2nn3c(=O)c4ccc(C(=O)NCc5ccccc5)cc4nc3s2)c1 | . | . | 0.2% | .
C[C@H](CO)N1C[C@H](C)[C@@H](CN(C)C(=O)NC2CCCCC2)Oc2ccc(NC(=O)Cc3ccccc3)cc2C1=O | 6.1% | . | . | .
CC(=O)CSc1nc2ccc(Nc3nc(N4CCOCC4)nc(N4CCOCC4)n3)cc2s1 | -0.9% | 6.57µM* | 0.0% | ?
CCOC(=O)C1Nc2ccc(C(=O)O)cc2C2C=CCC12 (stereo not drawn) | 2.1% | -44.4% | ? | -9.0%
O=C(CCCn1c(=S)[nH]c2cc3c(cc2c1=O)OCO3)N1CCN(c2ccccc2)CC1 | 7.5% | 13.1µM* | ? | -16.1%
CC1(C)CC(=O)C2=C(C1)N(Cc1ccco1)C(=O)C2(NC(=O)c1ccc(Cl)cc1Cl)C(F)(F)F (stereo not drawn) | ? | 19.8% | 1.2% | ?
O=C(C1=NN[C@@H]2C(=O)N(c3ccccc3C(F)(F)F)C(=O)[C@H]12)c1cnccn1 | -6.5% | 26.8% | -23.1% | 23.5%
CC1CC(C)CN(S(=O)(=O)c2ccc(C(=O)NCc3ccco3)cc2)C1 (stereo not drawn) | -0.9% | 8.28µM* | -29.9% | ?
C#CCSC1=C(C#N)C(c2cccs2)C(C(=O)OCC)=C(C)N1 (stereo not drawn) | -8.0% | 2.8% | ? | 10.4µM*
COc1cc(NC(=O)Cn2c([N+](=O)[O-])cnc2C)c(OC)cc1Cl | 2.9% | ? | 7.8% | ?
[O-][n+]1c2c(nn1-c1ccccc1)/C(=N/O)CCC2 | -0.7% | ? | . | 10.0%
CCS(=O)(=O)c1nc(S(=O)(=O)c2ccc(Cl)cc2)c(N2CCOCC2)s1 | -0.1% | -13.4% | 22.4µM* | ?

Compound activity (PubChem BioAssay)
